Measured values published in PubChem BioAssay AID504375 (National Center for Advancing Translational Sciences (NCATS), 2011).
Out of some 1,600 compounds screened, about 25 (2%) were called active. Roughly 7% stayed inconclusive and do not appear here. The sample as a whole holds a higher share of actives than the screen did. Values without a mark were called inactive. The call rests on the fitted dose curve; in most records, active means well fitted inhibition curve with a large enough effect; inconclusive means small, poorly fitted or top-dose-only effect, or effect the other way; inactive means no such curve, though single readings can be large or run the other way.

The compounds below were run against Runt-related transcription factor 1 (Homo sapiens) + Core-binding factor subunit beta (Homo sapiens) (UniProt Q01196+Q13951) (assay: qHTS Assay for Compounds Blocking the Interaction Between CBF-beta and RUNX1 for the Treatment of Acute Myeloid Leukemia: Hit Validation with Orthogonal Assay). Conditions: CBFbeta-RUNX1 binding orthogonal assay, biochemical; series mostly up to 41 µM; activity change, negative = inhibition: at the top concentration.
Sequence of Runt-related transcription factor 1 (Homo sapiens) + Core-binding factor subunit beta (Homo sapiens) (Q01196 whole entry, looked up): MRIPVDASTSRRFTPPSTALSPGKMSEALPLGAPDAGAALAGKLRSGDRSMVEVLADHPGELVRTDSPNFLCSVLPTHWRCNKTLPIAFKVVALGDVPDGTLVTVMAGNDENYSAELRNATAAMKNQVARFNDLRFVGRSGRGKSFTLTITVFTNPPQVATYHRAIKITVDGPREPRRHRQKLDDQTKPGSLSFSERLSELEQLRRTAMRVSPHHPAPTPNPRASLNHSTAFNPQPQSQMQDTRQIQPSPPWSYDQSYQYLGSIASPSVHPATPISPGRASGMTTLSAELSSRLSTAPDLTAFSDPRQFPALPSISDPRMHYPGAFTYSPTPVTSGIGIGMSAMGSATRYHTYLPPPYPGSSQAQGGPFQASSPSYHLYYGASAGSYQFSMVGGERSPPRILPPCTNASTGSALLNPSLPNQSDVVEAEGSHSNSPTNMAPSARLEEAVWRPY
Sequence of Runt-related transcription factor 1 (Homo sapiens) + Core-binding factor subunit beta (Homo sapiens) (Q13951 whole entry, looked up): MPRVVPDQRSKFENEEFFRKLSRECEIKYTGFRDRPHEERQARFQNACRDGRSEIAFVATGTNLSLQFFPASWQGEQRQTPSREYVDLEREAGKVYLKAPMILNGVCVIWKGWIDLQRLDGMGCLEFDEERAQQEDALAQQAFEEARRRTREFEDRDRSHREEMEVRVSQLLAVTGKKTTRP
Excerpt: NIH Chemical Genomics Center [NCGC]
NIH Molecular Libraries Probe Production centers Network [MLPCN]
Assay Submitter (PI): Paul Liu
Core Binding Factor (CBF) abnormalities are associated with 20-25% of all acute myeloid leukemias (AML), of which 5-10% are further sub classified as acute myelomonocytic leukemia with eosinophilia, also known as M4Eo in the FAB classification scheme. This subtype of leukemia is usually associated with chromosome 16 inversion (p13:q22). Chromosome 16 inversion results in formation of the fusion oncogene CBFB-MYH11, which encodes the fusion protein CBF-beta-SMMHC.
It has been hypothesized that the interference of CBF-beta and RUNX1 binding could have therapeutic implications for patients with CBF mediated leukemias. We developed a CBF-beta and RUNX1 binding assay in AlphaScreenTM format and optimized it for high throughput screening to search for inhibitors. The goal of this project is to screen MLPCN's compound collection (MLSMR) for identifying the inhibitors of the interaction between CBF-beta and RUNX1 proteins as research probes. If these probes work well in the animal models, the ultimate goal of this project is to development a new drug treatment for this disease.
This assay can not be used to assess how apparent inhibitors interfere with protein binding, and whether inhibitors specifically bind to either protein. Disruption of this protein-protein interaction, through any mechanism, is the intended target activity.
The present data set was run to confirm the activity of hits from the primary screen using an orthogonal assay technology for measuring protein-protein interaction disruption.
A TR-FRET (time resolved fluorescence resonance energy transfer) assay was performed using the same assay buffer, protein concentrations and incubation times as described previously in the AlphaScreen assay, except that terbium (Tb+) labeled anti-his-antibody and XL665 linked streptavidin were used to capture the binding signal. The Tb+ labeled anti-his-antibody captures His(6)-CBF and XL665 linked streptavidin binds to biotin-RUNX1. The binding of RUNX1 to CBFbrings Tb+ and XL665 to proximity resulting in a TR-FRET signal. Briefly, in a white 384-well plate, 10 µl/well of mixture of biotin-RUNX1 and His(6)-CBFwere incubated with 10 µl/well buffer (positive control) or 10 µl/well compounds (negative control) for 20 min followed by an addition of 10 µl/well of Tb+ labeled anti-his(6)-antibody and XL665 linked streptavidin. After 90 min of incubation in the dark, the assay plate was measured in the Envision plate reader using TR-FRET detection mode. For the 1536-well plate format, 3 µl/well mixture of biotin-RUNX1 and His(6)-CBF (30 nM per protein) was incubated with 23 nl/well compound (dissolved in 100% DMSO) or the equivalent DMSO concentration (positive control) for 30 min followed by the addition of 1 µl/well of 0.44 ng Tb+ labeled anti-his(6)-antibody and 5 nM streptavodin-XL665. After 90 min of incubation, the assay plate was measured in the Envision plate reader.
The TR-FRET assay for detecting interaction between HIV-I Tat and […] was similarly performed with the recombinant full-length HIV-I Tat CLADE B and HIV-I Tat Biotin conjugated proteins supplied by Diatheva (Fano, Italy). Briefly, the His-CBF and Biotin-RUNX1 complex at a working concentration of 83.3 nM per protein were pre-incubated in assay buffer for 10 minutes on ice. Then HIV-I Tat or unlabeled CBF were added to reach final concentrations (Supplementary Figure 4b) and incubated for 5 minutes. Finally anti-His antibody and streptavidin-XL665 at a final concentration of 2.2 ng and 5 nM, respectively, were added to the plate, which was incubated for 1 hr prior to reading on the PerkinElmer Envision plate reader.
Keywords: MLSMR, MLPCN, NIH Roadmap, qHTS, NCGC, Core binding factor, CBF, CBF-beta, Acute myeloid leukemia
On the % scale 0 is the no-effect control and ±100 the full control effect; potency means the concentration at half of the fitted maximal effect.

| SMILES | activity change, negative = inhibition | Potency |
| --- | --- | --- |
| NC(=O)c1ccc(NC(=O)COC(=O)/C=C/c2ccc3c(c2)OCO3)cc1 | 21.1% |  |
| CC(C)N(Cc1ccccc1)C(=O)c1ccc2nsnc2c1 | 18% |  |
| CC(C)Cn1nc(NC(=O)c2cccs2)c2cc3ccccc3nc21 | 20.5% |  |
| C=CCNC(=S)NCC | -15.6% |  |
| COc1ccc(C(=O)CN2CCN(c3cc(C)nc4ccccc34)CC2)cc1 | -6.56% |  |
| CC(=O)Nc1ccc(NS(=O)(=O)c2ccc(C)cc2)cc1[N+](=O)[O-] | 31.5% |  |
| c1ccc(C2=Nn3c(Cn4nnc5ccccc54)nnc3SC2)cc1 | -10.8% |  |
| COc1ccccc1/C=C/C=NC1C(=O)N(c2ccccc2)[N+](C)=C1C (stereo not given) | -5.85% |  |
| O=C(O)/C=C/c1cn(-c2ccccc2)nc1-c1ccc(-c2ccc([N+](=O)[O-])cc2)o1 | 17.8% |  |
| CC(=O)COc1nc2c(c(-c3ccco3)c1C#N)CCc1ccccc1-2 | 8.75% |  |
| Cc1cc(=O)n2[nH]c(CCC(=O)O)nc2n1 | 14.9% |  |
| Cn1c(SCC(=O)NC(=O)Nc2ccccc2)nnc1-c1ccncc1 | -1.38% |  |
| Cc1onc(-c2ccccc2)c1C(=O)NC(=S)NNC(=O)c1ccco1 | -16.1% |  |
| COc1ccc(OS(=O)(=O)c2c(C)noc2C)cc1 | 14.1% |  |
| Cc1nc(C)c(-c2ccn(C(=O)NC(C)C)n2)s1 | -3.96% |  |
| O=C1NCCc2c1[nH]c1ccccc21 | -12% |  |
| O=C(O[C@@H]1OC2COC(=O)c3cc(O)c(O)c(O)c3-c3c(cc(O)c(O)c3O)C(=O)O[C@@H]([C@H]1O)[C@@H]2O)c1cc(O)c(O)c(O)c1 |  | 891 nM (active) |
| O=C1OCC2OC(O)C(O)C(O)C2OC(=O)c2cc(O)c(O)c(O)c2-c2c(O)c(O)c3oc(=O)c4c(c(O)c(O)c5oc(=O)c2c3c54)-c2c1cc(O)c(O)c2O (stereo not given) |  | 398 nM (active) |
| COc1ccc(C(=O)COc2ccc(C)cc2NC(C)=O)cc1 | 1.31% |  |
| CCN(CC)S(=O)(=O)c1cccc(NC2=NCCCCC2)c1 | -3.88% |  |
| CCCSc1cc(Cl)nc(N)n1 | -0.0734% |  |
| Cc1cc(C)c2c(N)c(-c3nnc(SCc4ccc(Cl)cc4)n3C)sc2n1 | -7.93% |  |
| COc1c(/C=N/NC(=O)c2ccncc2)c(CCN(C)C(C)=O)cc2c1OCO2 | -7.29% |  |
| CCc1nc2ccccc2nc1N1CCN(S(=O)(=O)c2ccc(Cl)cc2)CC1 | 0.844% |  |
| O=C(Nc1ccc(Cl)cc1)N1CCCC(Cn2cccc2)C1 (stereo not given) | -9.6% |  |
| COc1ccccc1C1CCN(C(=O)c2ccco2)CC1 | 13.8% |  |
| Cc1nn2c(NCCN(C)C)c3c(nc2c1-c1ccccc1)CCCC3 | -6.26% |  |
| COc1ccc(C(=O)NC(=S)Nc2ccc(CN3CCOCC3)cc2)cc1 | -9.35% |  |

| SMILES | activity change, negative = inhibition | Potency |
| --- | --- | --- |
| Clc1ccc(C2=Nn3c(Cn4nnc5ccccc54)nnc3SC2)cc1 | 2.69% |  |
| Nc1ccc(Oc2ccccc2F)nc1 | 4.8% |  |
| CCc1cccc(NC(=O)CCCCCC2NC(=O)NC2C)c1 (stereo not given) |  | 56.2 nM (active) |
| CN(C)C(=S)Nc1ccc(Cl)cc1 | -10.5% |  |
| COc1cc(C(=O)NC(=S)Nc2ccc3c(c2)OCO3)cc(OC)c1OC | 2.92% |  |
| O=C1c2ccccc2C(=O)N1/N=C/c1ccc(O)c(O)c1O |  | 2820 nM (active) |
| CN1C2CCC1CC(NC(=O)c1ccc(Cl)cc1)C2 (stereo not given) | 10.2% |  |
| O=C(O)c1ccccc1Sc1ccccc1S(=O)(=O)NC1CCCCC1 | -9.91% |  |
| O=C(CSc1nc2ccccc2n1Cc1ccccc1Cl)N/N=C/c1ccccc1C(=O)O | -14.6% |  |
| O=C(CCl)NCCCN(C(=O)C(Cl)Cl)c1ccc([N+](=O)[O-])cc1 | 20.2% |  |
| Cc1cc(NC(=O)CN2CCOCC2)n(-c2ccccc2)n1 | 4.36% |  |
| CCN(CC)c1ccc(/C=N/N2CCN(Cc3ccccc3Cl)CC2)c(O)c1 | 3.34% |  |
| COC(=O)[C@@H](NC(=O)NC1CCCCC1C)C(C)C (stereo not given in full) | 4.32% |  |
| Cc1nc([N+](=O)[O-])cn1C(C)C | -1.09% |  |
| O=C(O)CSCC(=O)N1CCCN(c2nc3ccc(Cl)cc3s2)CC1 | -5.09% |  |
| Cn1ncc(Br)c1N1C(=O)CCC1=O | 1.93% |  |
| CN(C)S(=O)(=O)c1ccc(Cl)c(NC(=O)CN2CCN(Cc3ccc4c(c3)OCO4)CC2)c1 | 7.92% |  |
| Cc1nnc(NC(=O)c2ccccc2NC(=O)c2ccccc2)s1 | -23.7% |  |
| O=C(Nc1ccc(Cl)cc1)NC1CCCCNC1=O (stereo not given) | 2.89% |  |
| COc1cscc1C(=O)O | 0.991% |  |
| CC(/C=N/n1c(-c2ccccn2)n[nH]c1=S)=C\c1ccccc1 | -4.6% |  |
| CCn1cc(C(c2ccccc2)C(C(C)=O)[N+](=O)[O-])c2ccccc21 (stereo not given) | 13.1% |  |
| N/C(CC1CC1(Cl)Cl)=N\OC(=O)c1ccccc1 (stereo not given) | 1.08% |  |
| CC(=O)c1ccc(S(=O)(=O)N2Cc3ccccc3CC2C(=O)O)cc1 (stereo not given) | -4.12% |  |
| c1ccc(-c2nnc(-c3ccccn3)nc2NC2CCCCC2)cc1 | -3.48% [at 82.4 µM] |  |
| Cc1ccc(Cl)cc1NC(=S)N(CCN(C)C)C(C)c1ccccn1 (stereo not given) |  | 1220 nM (active) |
| C/C(Cc1ccccc1)=N\NC(=O)CNC(=O)c1ccc(Cl)cc1Cl | -5.63% |  |
